{
  "source": "PubChem BioAssay",
  "key": {"[1]": {"biological_target": "Nuclear receptor coactivator 3 (Homo sapiens) (UniProt Q9Y6Q9)", "sequence (Q9Y6Q9 whole entry, looked up, the tested form may be a part)": "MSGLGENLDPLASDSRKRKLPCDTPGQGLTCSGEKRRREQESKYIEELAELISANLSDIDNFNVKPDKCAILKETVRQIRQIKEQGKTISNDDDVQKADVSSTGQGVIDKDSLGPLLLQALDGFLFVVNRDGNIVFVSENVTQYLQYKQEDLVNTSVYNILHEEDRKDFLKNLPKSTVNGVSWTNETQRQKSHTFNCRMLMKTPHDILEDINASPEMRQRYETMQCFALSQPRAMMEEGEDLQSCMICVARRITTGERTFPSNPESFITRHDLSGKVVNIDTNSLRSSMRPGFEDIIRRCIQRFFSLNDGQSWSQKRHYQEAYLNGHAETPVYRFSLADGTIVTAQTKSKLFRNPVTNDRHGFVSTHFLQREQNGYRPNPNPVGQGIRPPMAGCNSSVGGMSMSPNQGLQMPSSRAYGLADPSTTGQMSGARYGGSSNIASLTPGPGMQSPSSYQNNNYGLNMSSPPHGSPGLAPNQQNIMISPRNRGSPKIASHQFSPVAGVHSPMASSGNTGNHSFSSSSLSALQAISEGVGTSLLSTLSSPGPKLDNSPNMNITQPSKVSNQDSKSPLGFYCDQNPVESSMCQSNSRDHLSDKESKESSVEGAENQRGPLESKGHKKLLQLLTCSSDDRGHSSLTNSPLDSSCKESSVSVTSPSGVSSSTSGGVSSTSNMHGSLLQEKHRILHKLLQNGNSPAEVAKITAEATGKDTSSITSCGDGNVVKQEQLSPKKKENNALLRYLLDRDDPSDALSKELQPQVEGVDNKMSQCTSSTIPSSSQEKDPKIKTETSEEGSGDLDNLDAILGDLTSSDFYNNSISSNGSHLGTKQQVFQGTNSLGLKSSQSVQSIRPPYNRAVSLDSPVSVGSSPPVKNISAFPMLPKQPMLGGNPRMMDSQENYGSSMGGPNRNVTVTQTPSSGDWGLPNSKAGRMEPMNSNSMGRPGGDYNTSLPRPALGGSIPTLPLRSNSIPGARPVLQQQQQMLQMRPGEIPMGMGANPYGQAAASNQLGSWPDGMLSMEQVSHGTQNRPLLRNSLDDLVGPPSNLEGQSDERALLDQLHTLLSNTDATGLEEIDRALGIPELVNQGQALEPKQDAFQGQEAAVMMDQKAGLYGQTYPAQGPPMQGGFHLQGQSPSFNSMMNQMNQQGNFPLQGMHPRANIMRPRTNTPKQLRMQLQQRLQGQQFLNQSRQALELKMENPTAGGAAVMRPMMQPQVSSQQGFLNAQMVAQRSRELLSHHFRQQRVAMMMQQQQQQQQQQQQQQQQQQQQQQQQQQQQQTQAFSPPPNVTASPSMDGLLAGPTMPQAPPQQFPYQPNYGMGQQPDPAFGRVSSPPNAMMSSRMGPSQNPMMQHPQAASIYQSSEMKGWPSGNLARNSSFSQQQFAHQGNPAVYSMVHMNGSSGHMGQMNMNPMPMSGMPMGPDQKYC", "experiment": "NCOA3 GAL4-fusion reporter inhibition – cell-based, luminescence, quadruplicate, confirmation (AID 588792;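 active = mean inhibition over 43.08%, the solvent-only control mean plus 3 SD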;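 also: 0% = DMSO treated cells and 100% = gossypol at 36 µM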)", "conditions": "HEK293 GAL4-SRC3 luciferase reporter, at 3.6 µM, hits give high values"}, "[2]": {"test_system": "transactivating tegument protein VP16 (Human herpesvirus 1), Gal4-VP16 luciferase reporter", "experiment": "repression of VP16-driven luciferase reporter – cell-based, luminescence, high throughput, counter-screen for SRC3 inhibitor project (AID 588794; in the data active = inhibition above about 30%)", "conditions": "mammalian cells, at 3.6 µM, hits give high values"}, "[3]": {"biological_target": "Nuclear receptor coactivator 1 (Homo sapiens) (UniProt Q15788)", "sequence (Q15788 whole entry, looked up, the tested form may be a part)": "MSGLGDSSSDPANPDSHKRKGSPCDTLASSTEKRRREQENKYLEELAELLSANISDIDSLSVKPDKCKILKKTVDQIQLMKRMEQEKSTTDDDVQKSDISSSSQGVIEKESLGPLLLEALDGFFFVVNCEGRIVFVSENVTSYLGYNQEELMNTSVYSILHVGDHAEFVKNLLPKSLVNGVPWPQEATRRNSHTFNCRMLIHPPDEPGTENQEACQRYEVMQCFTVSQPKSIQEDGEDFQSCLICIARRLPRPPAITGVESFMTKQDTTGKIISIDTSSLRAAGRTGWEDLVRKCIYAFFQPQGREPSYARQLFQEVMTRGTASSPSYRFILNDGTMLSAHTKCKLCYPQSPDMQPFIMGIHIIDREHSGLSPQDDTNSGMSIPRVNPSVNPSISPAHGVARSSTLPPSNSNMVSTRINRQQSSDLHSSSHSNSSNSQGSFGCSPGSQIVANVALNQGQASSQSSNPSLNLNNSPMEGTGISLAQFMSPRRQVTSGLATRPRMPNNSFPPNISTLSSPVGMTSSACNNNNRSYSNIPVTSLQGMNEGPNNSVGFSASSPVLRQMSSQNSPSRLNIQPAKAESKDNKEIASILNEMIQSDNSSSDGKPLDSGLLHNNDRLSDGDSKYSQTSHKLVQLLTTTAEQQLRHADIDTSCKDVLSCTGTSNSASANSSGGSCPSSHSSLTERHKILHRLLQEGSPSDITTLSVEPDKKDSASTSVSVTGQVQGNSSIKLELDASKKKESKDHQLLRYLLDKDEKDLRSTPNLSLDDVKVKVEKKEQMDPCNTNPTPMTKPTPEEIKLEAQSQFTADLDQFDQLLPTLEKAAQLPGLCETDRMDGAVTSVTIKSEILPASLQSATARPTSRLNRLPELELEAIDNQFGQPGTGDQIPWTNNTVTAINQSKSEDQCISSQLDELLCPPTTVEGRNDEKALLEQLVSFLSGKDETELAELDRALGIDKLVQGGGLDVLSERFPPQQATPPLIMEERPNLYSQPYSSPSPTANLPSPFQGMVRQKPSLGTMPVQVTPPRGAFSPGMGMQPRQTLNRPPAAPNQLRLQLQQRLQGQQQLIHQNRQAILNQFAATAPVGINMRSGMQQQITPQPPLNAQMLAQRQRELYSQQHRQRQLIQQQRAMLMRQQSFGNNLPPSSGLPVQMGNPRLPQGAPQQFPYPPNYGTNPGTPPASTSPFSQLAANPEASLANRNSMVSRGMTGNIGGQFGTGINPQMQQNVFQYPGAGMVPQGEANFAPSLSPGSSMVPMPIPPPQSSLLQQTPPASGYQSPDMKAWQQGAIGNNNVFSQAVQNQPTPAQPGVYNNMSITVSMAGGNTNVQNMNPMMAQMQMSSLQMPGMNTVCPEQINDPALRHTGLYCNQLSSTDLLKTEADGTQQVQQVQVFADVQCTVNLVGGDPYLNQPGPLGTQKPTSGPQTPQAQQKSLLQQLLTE", "experiment": "NCOA1 GAL4-fusion reporter inhibition – cell-based, luminescence, quadruplicate, confirmation (AID 588820;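 active = mean inhibition above 46.68%, the untreated control wells mean plus 3 SD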;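 also: 0% = DMSO wells and 100% = gossypol 36 µM treated wells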)", "conditions": "HEK293 GAL4-SRC1 luciferase reporter, at 3.6 µM, hits give high values"}, "[4]": {"experiment": "repression of VP16-driven luciferase reporter – cell-based, luminescence, high throughput, counter-screen for SRC1 inhibitor project (AID 588824; in the data active = inhibition above about 25%)", "conditions": "cell-based VP16 transactivation luciferase luminescence; at 3.6 µM; hits give high values"}, "[5]": {"experiment": "StAR promoter reporter inhibitors, counter-screen for LRH-1 inverse agonist project, cell-based, luminescence, high throughput (AID 651611; in the data active = inhibition above about 28%)", "conditions": "StAR promoter luciferase reporter counterscreen, at 3.6 µM, hits give high values"}, "[6]": {"biological_target": "Nuclear receptor subfamily 5 group A member 2 (Homo sapiens) (UniProt O00482)", "sequence (O00482 whole entry, looked up)": "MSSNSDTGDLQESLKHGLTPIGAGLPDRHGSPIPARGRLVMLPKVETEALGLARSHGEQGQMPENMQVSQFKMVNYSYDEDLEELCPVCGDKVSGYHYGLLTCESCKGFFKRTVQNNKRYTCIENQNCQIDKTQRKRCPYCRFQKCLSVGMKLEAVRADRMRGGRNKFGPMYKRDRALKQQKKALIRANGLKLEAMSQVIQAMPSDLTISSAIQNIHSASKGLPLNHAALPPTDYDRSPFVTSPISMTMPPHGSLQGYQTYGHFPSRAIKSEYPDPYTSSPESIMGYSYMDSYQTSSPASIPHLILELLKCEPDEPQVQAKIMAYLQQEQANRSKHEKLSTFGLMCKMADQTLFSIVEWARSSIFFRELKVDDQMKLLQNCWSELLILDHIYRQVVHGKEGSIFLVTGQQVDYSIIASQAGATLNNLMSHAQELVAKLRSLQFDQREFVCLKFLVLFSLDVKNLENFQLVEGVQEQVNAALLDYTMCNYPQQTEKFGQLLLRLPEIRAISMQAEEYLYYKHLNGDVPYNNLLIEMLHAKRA", "experiment": "NR5A2 activity suppression in reporter cells – cell-based, luminescence, confirmation (AID 651613);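 also: HEK293T cells co-transfected with LRH-1 and StAR promoter luciferase reporter; 0% = vehicle wells and 100% = parental cells lacking receptor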", "conditions": "cell-based LRH-1 luciferase reporter, inverse agonism; at 3.6 µM; hits give high values"}, "[7]": {"biological_target": "Steroidogenic factor 1 (Homo sapiens) (UniProt Q13285)", "sequence (Q13285 whole entry, looked up)": "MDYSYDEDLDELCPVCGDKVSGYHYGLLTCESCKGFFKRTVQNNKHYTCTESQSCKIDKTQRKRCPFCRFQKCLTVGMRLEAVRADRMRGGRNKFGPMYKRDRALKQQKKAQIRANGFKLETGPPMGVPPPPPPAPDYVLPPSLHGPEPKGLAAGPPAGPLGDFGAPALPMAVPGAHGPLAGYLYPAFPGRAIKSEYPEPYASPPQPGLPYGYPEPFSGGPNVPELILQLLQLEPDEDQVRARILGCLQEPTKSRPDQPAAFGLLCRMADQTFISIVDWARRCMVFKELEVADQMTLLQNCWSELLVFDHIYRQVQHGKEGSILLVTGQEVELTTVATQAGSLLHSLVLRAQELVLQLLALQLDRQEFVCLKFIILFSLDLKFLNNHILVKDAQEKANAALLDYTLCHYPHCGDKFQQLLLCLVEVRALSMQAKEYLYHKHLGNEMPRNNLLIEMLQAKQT", "experiment": "inverse agonism at SF1 nuclear receptor – cell-based, luminescence, high throughput, counter-screen for LRH-1 inverse agonist project (AID 651614; in the data active = inhibition above about 44%;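 also: cells cotransfected with StAR promoter reporter and SF1 expression vector; 0% = vehicle on cells with receptor and 100% = vehicle on cells lacking receptor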)", "conditions": "cell-based SF1 luciferase reporter, at 3.6 µM, hits give high values"}, "[8]": {"experiment": "compounds suppressing VP16-driven luciferase signal – cell-based, luminescence, high throughput, counter-screen for LRH-1 inverse agonist project (AID 651615; in the data active = inhibition above about 33%)", "conditions": "Gal4-VP16 luciferase reporter cells, at 3.6 µM, hits give high values"}},
  "note": "A number with no mark means an inactive call. The source made the active and inactive calls. Rule as the data show it, unless noted: active = inhibition above about 42%; inactive = the rest.",
  "data": [
    {"molecule": "N=c1c2c(n(Cc3ccc(Cl)cc3)c3c1CCC3)CCC2", "values": [
      {"measurement": "inhibition", "setting": "[1]", "value": "55.8% (active)"},
      {"measurement": "inhibition", "setting": "[2]", "value": "68.7% (active)"},
      {"measurement": "inhibition", "setting": "[3]", "value": "47.1% (active)"},
      {"measurement": "inhibition", "setting": "[4]", "value": "61.9% (active)"},
      {"measurement": "inhibition", "setting": "[5]", "value": "58.6% (active)"},
      {"measurement": "inhibition", "setting": "[6]", "value": "105% (active)"},
      {"measurement": "inhibition", "setting": "[7]", "value": "85.1% (active)"},
      {"measurement": "inhibition", "setting": "[8]", "value": "78.3% (active)"}
    ]},
    {"molecule": "C#CC[N+](C)(C)CCCCCCCCCCCC", "values": [
      {"measurement": "inhibition", "setting": "[1]", "value": 29.2, "unit": "%"},
      {"measurement": "inhibition", "setting": "[2]", "value": "45.9% (active)"},
      {"measurement": "inhibition", "setting": "[3]", "value": 33.4, "unit": "%"},
      {"measurement": "inhibition", "setting": "[4]", "value": "36.6% (active)"},
      {"measurement": "inhibition", "setting": "[5]", "value": "29.7% (active)"},
      {"measurement": "inhibition", "setting": "[6]", "value": "64.7% (active)"},
      {"measurement": "inhibition", "setting": "[7]", "value": "65.8% (active)"},
      {"measurement": "inhibition", "setting": "[8]", "value": "59.8% (active)"}
    ]},
    {"molecule": "Cc1c(C)c2cccnc2c2ncccc12", "values": [
      {"measurement": "inhibition", "setting": "[1]", "value": "88.2% (active)"},
      {"measurement": "inhibition", "setting": "[2]", "value": "65.7% (active)"},
      {"measurement": "inhibition", "setting": "[3]", "value": "72.8% (active)"},
      {"measurement": "inhibition", "setting": "[4]", "value": "65.7% (active)"},
      {"measurement": "inhibition", "setting": "[5]", "value": "89.9% (active)"},
      {"measurement": "inhibition", "setting": "[6]", "value": "108% (active)"},
      {"measurement": "inhibition", "setting": "[7]", "value": "91.9% (active)"},
      {"measurement": "inhibition", "setting": "[8]", "value": "64.1% (active)"}
    ]},
    {"molecule": "CC1(C)CC(N2CCN(c3ccccc3)CC2)=CC(=[N+]2CCCC2)C1", "values": [
      {"measurement": "inhibition", "setting": "[1]", "value": 23.8, "unit": "%"},
      {"measurement": "inhibition", "setting": "[2]", "value": "37.6% (active)"},
      {"measurement": "inhibition", "setting": "[3]", "value": 2.88, "unit": "%"},
      {"measurement": "inhibition", "setting": "[4]", "value": "33.1% (active)"},
      {"measurement": "inhibition", "setting": "[5]", "value": "30% (active)"},
      {"measurement": "inhibition", "setting": "[6]", "value": "73.2% (active)"},
      {"measurement": "inhibition", "setting": "[7]", "value": "66.5% (active)"},
      {"measurement": "inhibition", "setting": "[8]", "value": "63.7% (active)"}
    ]},
    {"molecule": "O=C(Nc1ccc2c(c1)OCCO2)C(c1cc2ccccc2o1)N1CCN(c2ccc(C(F)(F)F)cn2)CC1", "note": "(stereo not drawn)", "values": [
      {"measurement": "inhibition", "setting": "[1]", "value": 19.5, "unit": "%"},
      {"measurement": "inhibition", "setting": "[2]", "value": 6.65, "unit": "%"},
      {"measurement": "inhibition", "setting": "[3]", "value": -13.5, "unit": "%"},
      {"measurement": "inhibition", "setting": "[4]", "value": -14.1, "unit": "%"},
      {"measurement": "inhibition", "setting": "[5]", "value": -29.7, "unit": "%"},
      {"measurement": "inhibition", "setting": "[6]", "value": -44.4, "unit": "%"},
      {"measurement": "inhibition", "setting": "[7]", "value": -28, "unit": "%"},
      {"measurement": "inhibition", "setting": "[8]", "value": -10.8, "unit": "%"}
    ]},
    {"molecule": "CCC[N+]1(CC#CCC(c2ccccc2)c2ccccc2)CCCCC1", "values": [
      {"measurement": "inhibition", "setting": "[1]", "value": 28.8, "unit": "%"},
      {"measurement": "inhibition", "setting": "[2]", "value": "40.3% (active)"},
      {"measurement": "inhibition", "setting": "[3]", "value": 21.4, "unit": "%"},
      {"measurement": "inhibition", "setting": "[4]", "value": "53.2% (active)"},
      {"measurement": "inhibition", "setting": "[5]", "value": 24.2, "unit": "%"},
      {"measurement": "inhibition", "setting": "[6]", "value": "104% (active)"},
      {"measurement": "inhibition", "setting": "[7]", "value": "67.9% (active)"},
      {"measurement": "inhibition", "setting": "[8]", "value": "73.6% (active)"}
    ]}
  ]
}
